# Several values for one entry are separate records, joined by “and”; a condition that tells them apart may be missing. Identical values can stand only once. Records with an inconclusive call do not appear. Entries that show only a call come without a potency. Unmarked numbers belong to inactive results. Activity calls are given as the source filed them. Calls follow the shape of the dose curve; as a rule, active = well fitted cell-killing curve with a large enough effect in the repeat runs; inconclusive = weak or mixed curves, or effect the other way; inactive = flat fitted curve, though single readings scatter.
# Experiment: qHTS assay to identify small molecule agonists of the estrogen receptor beta (ER-beta) signaling pathway - cell viability counter screen (AID 1259380); also: nearly all actives have a fitted effect of over 30% in size
# Settings: ER-beta-bla HEK293T viability, CellTiter-Glo luminescence, 16 h; series mostly up to 92.4 µM; activity change, negative = cytotoxicity: at the top concentration
# Text: National Center for Advancing Translational Sciences [NCATS]
# NIH Chemical Genomics Center [NCGC]
# U.S. Environmental Protection Agency [EPA]
# National Institutes of Environmental Health Sciences [NIEHS]
# National Toxicology Program [NTP]
# U.S. Food and Drug Administration [FDA]
# Estrogen receptor (ER), a nuclear hormone receptor, plays an important role in development, metabolic homeostasis and reproduction. Two subtypes of ER, ER-alpha and ER-beta, have similar expression patterns with some uniqueness in both types. Endocrine disrupting chemicals (EDCs) and their interactions with steroid hormone receptors like ER causes disruption of normal endocrine function. To identify the compounds that activate ER signaling, an ER beta-UAS-bla GripTite cell line (Life Technologies, Madison, WI, USA) containing a beta-lactamase reporter gene under the control of an UAS response element was used to screen Tox21 10K compound library. The cytotoxicity of the Tox21 compound library against the ER-beta-bla cell line was tested in parallel by measuring the cell viability using CellTiter-Glo assay in the same wells.
# Tox21 Assay Protocol Summary:
# ER-beta-UAS-bla HEK293T cells were dispensed at 2,000 cells/5 uL of assay medium containing 2% charcoal stripped FBS per well into black wall/clear-bottom 1536-well plates using a Multidrop Combi (ThermoFisher Scientific, Waltham, MA) dispenser. After the assay plates were incubated at a 37C and 5% CO2 for 6 hr, 23 nL of compounds dissolved in DMSO, positive controls or DMSO only was transferred to the assay plate by a Pintool station (Kalypsys, San Diego, CA). The plates were incubated at 37C and 5% CO2 for 16 hr. Then 1 uL of LiveBLAzerTM B/G FRET substrate was added using a BioRAPTR FRD (Flying Reagent Dispenser, Aurora Discovery, San Diego, CA) and then the plates were incubated at room temperature for 2 hours, and fluorescence intensity was measured by an Envision plate reader (PerkinElmer, Shelton, CT). For cell viability readout that measures cytotoxicity, 4 uL/well of CellTiter-Glo reagent was added into the assay plates using a FRD. After 30 min incubation at room temperature, the luminescence intensity in the plates was measured using a ViewLux (PerkinElmer) plate reader.
# Potency is read from the fitted curve at half-maximal effect.
Compound,"activity change, negative = cytotoxicity",Potency
CN(C)c1ccc(C(=O)c2ccc(N(C)C)cc2)cc1,-7.93%,
Cc1cccc(N)c1N,1.61%,
C#CCOS(=O)OC1CCCCC1Oc1ccc(C(C)(C)C)cc1 (stereo not given),,27.3 µM (active)
C=C(C)[C@H]1Cc2c(ccc3c2O[C@@H]2COc4cc(OC)c(OC)cc4[C@@H]2C3=O)O1,,inactive
N#Cc1cc(Br)c(O)c(Br)c1,,inactive
CC(C)Oc1cc(-n2nc(C(C)(C)C)oc2=O)c(Cl)cc1Cl,,inactive
CCCCCCOC(=O)c1ccccc1C(=O)OCCCCCC,,inactive
CCC(=O)O[C@H]1CC[C@H]2[C@@H]3CCC4=CC(=O)CC[C@]4(C)[C@H]3CC[C@]12C,,68.6 µM (active)
O=C1C=CC(=O)C=C1,,inactive
CCCCC(CC)COC(=O)c1ccc(C(=O)OCC(CC)CCCC)c(C(=O)OCC(CC)CCCC)c1 (stereo not given),,inactive
Nn1cnnc1,,inactive
CCC(CC)Nc1c([N+](=O)[O-])cc(C)c(C)c1[N+](=O)[O-],,61.1 µM (active)
O=P(O)(O)CCCl,12.3%,
Cc1ccc(OP(=O)(Oc2ccc(C)cc2)Oc2ccc(C)cc2)cc1,,68.5 µM (active)
c1ccc(-c2cccc(-c3ccccc3)c2)cc1,,19.5 µM (active) and 30.6 µM (active)
O=C(O)CC[N+](=O)[O-],,inactive
CC(C)(c1cc(Cl)c(O)c(Cl)c1)c1cc(Cl)c(O)c(Cl)c1,-25.7%,
CCOc1cc(Oc2ccc(C(F)(F)F)cc2Cl)ccc1[N+](=O)[O-],11.1%,
NNC(=S)NN,,30.6 µM (active)
O=P(Oc1ccccc1)(Oc1ccccc1)Oc1ccccc1,,34.4 µM (active)

Compound,"activity change, negative = cytotoxicity",Potency
C=C(C)C(=O)OCC1CO1 (stereo not given),,inactive
COP(=S)(OC)Oc1ccc([N+](=O)[O-])cc1,,inactive
O=[N+]([O-])c1ccc(O)c([N+](=O)[O-])c1,13.4%,
Nc1c(Cl)cc([N+](=O)[O-])cc1Cl,,61.5 µM (active) and 27.3 µM (active)
CCCCN(CCCC)N=O,,inactive
N[C@@H](Cc1ccc(N(CCCl)CCCl)cc1)C(=O)O,-2.23% [at 42.5 µM],
CC(C)(OOC(C)(C)c1ccccc1)c1ccccc1,8.67%,
Nc1ccc(Cl)cc1N,,54.5 µM (active)
CCN(CC)C(=O)SCc1ccc(Cl)cc1,,inactive
Clc1nc(Cl)nc(Cl)n1,,inactive
Cc1cc(Cl)ccc1OCCCC(=O)O,-1.69%,
N#CC(Br)Br,,inactive
C[C@]12CCC(=O)C(O)=C1CC[C@@H]1[C@@H]2CC[C@]2(C)C(=O)CC[C@@H]12,,24.3 µM (active)
CC(C)(C)c1ccccc1O,,inactive
CC(C)c1ccc(CO)cc1,,inactive
Nc1ccncc1,,inactive
CCN(CC)N=O,,inactive
CN(C)C(=O)Nc1ccc(Cl)cc1,,inactive
CCC(C)c1cc([N+](=O)[O-])cc([N+](=O)[O-])c1O (stereo not given),8.31%,
O=[N+]([O-])c1cccc2ccccc12,,inactive

# Reference: PubChem BioAssay (Tox21)
